Results on 3 compounds are retold here after PubChem BioAssay AID624449 (Southern Research Specialized Biocontainment Screening …, 2012).

Potency and affinity values are given separately. The source made the active and inactive calls. A call without a number means that no potency is given here. No rule for the calls is given here.

A short description of the assay: VEEV TC-83 cytopathic effect inhibition, confirmation, cell-based, TC-83 strain, set 6 (AID 624449). To be noted: VEEV TC-83 infected cells; series mostly up to 25 µM.
Regarding `COc1ccccc1-n1c(CN2CCNCC2)nc2ccc([N+](=O)[O-])cc2c1=O`, the compound was classed as inactive.

Turning to `CCN1CCN(Cc2nc3ccc(C(=O)O)cc3c(=O)n2-c2ccccc2)CC1`, the compound was called inactive.

`CCN1CCN(Cc2nc3ccc([N+](=O)[O-])cc3c(=O)n2C)CC1`: the compound was called inactive.
